Hits are enriched below; roughly 1.3% of the tested compounds scored in any of these assays.
3CLpro inhibitor – SARS-CoV 3CLpro protease inhibition. P0C6X7. recombinant SARS-CoV 3CLpro, quenched FRET peptide cleavage. inhibition, % at 6 µM. 290,000 compounds, 0.14% hits. AID 1706; in the data active = inhibition above about 12%
VHR inh abs – blocks human VHR1 dual specificity phosphatase; inhibition, % at 13.3 µM; 290,000 compounds, 0.52% hits; recombinant VHR phosphatase, pNPP absorbance; P51452; in the data active = inhibition above about 50%
Target sequence (P51452 whole entry, looked up): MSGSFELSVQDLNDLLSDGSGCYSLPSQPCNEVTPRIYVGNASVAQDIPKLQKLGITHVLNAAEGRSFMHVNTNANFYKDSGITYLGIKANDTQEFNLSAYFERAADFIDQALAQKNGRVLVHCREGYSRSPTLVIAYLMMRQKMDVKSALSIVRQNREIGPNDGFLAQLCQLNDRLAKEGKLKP
PriA SSB inh – inhibitors of Klebsiella pneumoniae PriA binding to SSB C-terminal tail | AlphaScreen SSBct-PriA binding, biotinylated peptide | inhibition, % at 33 µM | 430,000 compounds, 0.6% hits | AID 1272365; in the data active = inhibition mostly above about 37%, no sharp cut-off; inactive = mostly below about 20%;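 note: plate controls were negative control peptide for no effect and reference peptide for full effect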
Mtb hypoxia inh – reduces hypoxia-regulated biosensor signal in M. tuberculosis. fluorescence inhibition, % (test concentration not listed). AID 1159583. 300,000 compounds, 0.1% hits. M. tuberculosis hypoxia-regulated fluorescent reporter, fluorescence; in the data active = fluorescence inhibition mostly above about 23%, no sharp cut-off; inactive = mostly below about 17%
CCHF vOTU inh – blocks the CCHF virus ovarian tumor domain protease; AID 651958; inhibition, % at 11.5 µM; CCHFV vOTU protease, Pep-AMC fluorescence; 370,000 compounds, 0.55% hits; in the data active = inhibition above about 30%; note: 0% = vehicle wells with enzyme and 100% = no enzyme wells
An asterisk follows results filed as active; i = inactive; / = no result given; ! = not active in a repeat.

SMILES	3CLpro inhibitor	VHR inh abs	PriA SSB inh	Mtb hypoxia inh	CCHF vOTU inh
Cc1ccc2[nH]c3nc(NN)nnc3c2c1	4.8	-0.7	89.7*	10.8	10.7
Cc1cn2c3c(=O)n(Cc4ccccc4Cl)c(=O)n(C)c3nc2n1Cc1ccco1	/	/	-7.0	/	/
CCOC(=O)N1CCc2c(sc(NC(=O)CCSc3ccc(F)cc3)c2C(N)=O)C1	/	/	10.0	/	/
CC(=O)NNC(=O)C1=NNC(=O)C1	/	/	8.0	/	/
CN(C)CCOC(=O)C12CC3(C)CC(C)(CC(C)(C3)C1)C2	-0.4	52.3*	2.4	2.7	-7.5
CCCN1CCCc2cc(CCNC(=O)COc3cccc(C)c3)ccc21	/	/	89.6*	/	/
CC(=O)OC(COc1ccc(N(C)C(C)=O)cc1)Cn1c2ccccc2c2ccccc21 (stereo not given)	/	/	7.0	/	/
Cc1cc(-c2nnc(SCC(=O)Nc3nccs3)o2)no1	-2.0	15.0	78.5*	16.5	1.3
CCOC(=O)c1c(C)c(C(=O)N2CCc3ccccc3C2)c(C)n1CC	2.0	22.4	38.8*	9.7	-3.2
CCOc1cccc(OCC)c2c(C)[n+](CC3CCCO3)c(C)c1-2 (stereo not given)	-3.0	52.3*	3.0	-1.8	/
CCCCn1c(NC(C)=O)c(C#N)c2nc3ccccc3nc21	-5.2	-8.9	-8.1	10.4	-127.6
O=C(Cc1ccc(F)cc1)Nc1ccc(Cl)cn1	6.4	59.7*	-7.4	19.0	5.4
COc1ccc(-c2cc(=Nc3ccc(C)cc3)c3ccccc3o2)cc1	6.9	5.4	10.3	2.5	-15.3
O=[N+]([O-])c1cnc(Nc2ccc(S(=O)(=O)Nc3nccs3)cc2)c([N+](=O)[O-])c1	/	/	38.0*	/	/
O=C(C1=C[C@H](c2ccc3c(c2)OCO3)C[C@H](OCc2ccc(CO)cc2)O1)N1CCCCCCC1	-2.9	7.4	41.5*	/	0.8
COc1ccc(/C=N/Nc2cc(N3CCCC3)nc(N3CCCC3)n2)cc1	2.2	13.1	/	/	-5.8
O=C1C(Nc2ccc(O)cc2)=CC(=NS(=O)(=O)c2cccs2)c2ccccc21	/	/	75.8*	1.7	/
COc1cccc(CN2CC(C(=O)N3CCOCC3)CCC2=O)c1 (stereo not given)	-1.0	52.7*	-13.1	4.7	13.2
Cc1cc(C)n(-c2ccc(N3CCN(C(=O)c4cccc(C(F)(F)F)c4)CC3)nn2)n1	/	/	-20.0	/	/
CN(N=Cc1ccc(-c2ccc([N+](=O)[O-])cc2)o1)c1ccccc1	/	/	0.6	/	/
COc1ccc(N=c2cc(-c3ccc(OC)cc3)oc3ccccc23)cc1	-0.6	22.7	53.1*	/	-1.7
CSc1nc(Cc2ccccc2)nc2ccccc12	-6.3	53.0*	-46.2	-2.7	-4.9
Cc1sc2ncnc(N3CCN(c4ncnc5sc(C)c(C)c45)CC3)c2c1C	/	/	-5.0	/	/
COc1ccc(-c2ccc(S(=O)(=O)N3CC(S(=O)(=O)CC(C)C)C3)cc2)cc1	/	/	-7.0	/	/
CCOCCn1c(=NC(=O)c2ccc(Cl)s2)sc2cc(C(=O)OC)ccc21	/	/	-1.0	/	/
SMILES	3CLpro inhibitor	VHR inh abs	PriA SSB inh	Mtb hypoxia inh	CCHF vOTU inh
CCN(CC)c1ccc(C(=C2C=CC(=[N+](CC)CC)C=C2)c2ccc(N(CC)CC)cc2)cc1	/	/	111.5	100.2*	25.6
CC(C)OC(=O)CCC(=O)Nc1nc2ccccc2s1	4.1	51.9*	3.6	1.2	-2.6
CC(C)(C)N=C1NN=C(c2cc3ccccc3o2)CS1	-5.0	21.9	42.2*	8.2	8.8
CN(C)c1ccc(-c2ccncc2)cc1	/	7.9	/	/	/
CCOC(=O)c1cc2c(ccn2C)n1Cc1cc(C)ccc1C	-3.5	-8.2	40.9*	15.4	-2.5
COc1ccc(NC(=O)CCCC(=O)O)c(OC)c1	/	/	4.0	/	/
Cc1nn(C)cc1/C=N/NC(=O)c1ccco1	-2.2	16.3	i	/	5.5
CCN(CC)CCNC(=O)c1ccc2c(c1NCCO)C(=O)c1ccccc1C2=O	0.3	23.9	15.7	11.3	58.9*
O=C(c1ccco1)N1CCN(CCCCN2C(=O)c3ccccc3C2=O)CC1	0.2	-0.8	-5.3	-0.3	-5.3
CCOCC(=O)NCC(C)(O)CCSC (stereo not given)	/	/	-5.0	/	/
CCN1C(=Cc2ccc3ccc(C)cc3[n+]2CC)Sc2ccccc21	/	/	11.5	/	/
Cc1ccc2c(Cl)cc(Cl)c(OCC(=O)O)c2n1	1.8	56.2*	-12.5	6.9	1.3
O=P1(c2ccccc2)Nc2ccccc2N1c1ccccc1 (stereo not given)	/	/	57.0*	/	7.4
COc1cccc(OCc2cc(C(=O)NC3CCOCC3)no2)c1	3.9	5.7	-21.9	-7.3	7.0
CN(C)CCN(C(=O)c1ccc2ccccc2c1)c1nc2c(F)cc(F)cc2s1	-4.3	-11.6	37.0*!	2.8	8.7
O=C(OCc1nc2ccccc2s1)c1cc(Cl)cc(Cl)c1	/	/	-14.0	/	/
CC(=O)Nc1cccc(OCc2cnc(Cl)s2)c1	4.7	17.6	0.9	-3.0	2.4

Screens (PubChem)
